# “And” between values parts separate entries of the source, which are not always exact repeats. Equal entries are not always repeated. The panel holds about 83,000 compounds, 20% with a hit somewhere; the sample as a whole holds those more often.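 Results are percent growth after 48 hours of single-concentration exposure. 100 means growth as in untreated cells, lower positive values show inhibition; negative values down to -100 show cell death.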 The source made the active and inactive calls. Rule for the calls: active = growth percent below 10; inactive = the rest.
# Tested on: MDA-MB-468 breast
# Assay: NCI-60 one-dose screen, 48 h (100 = growth as untreated, 0 = no growth, -100 = all killed)
# Details: 10 µM unless noted
row,SMILES,growth
1,COc1cc(-c2nc(SC(C)C)nc(Nc3cccc(C)c3)c2C#N)cc(OC)c1OC,117% (inactive)
2,Clc1cccc(-c2nc(-c3cccs3)no2)c1,3.37% (active)
3,Nc1ccc2cc3ccc(N)cc3nc2c1,112% (inactive) and -42% (active)
4,N#C/C(=C\c1ccc([N+](=O)[O-])cc1)n1nnc2cc(F)c(F)cc21,-40% (active)
5,COc1cc2nc(-c3cnc(N(C)C)nc3)nc(NC3CCN(Cc4ccccc4)CC3)c2cc1OC,-72.1% (active)
6,CCOC(=O)c1ccc(NC(=O)Nc2nncs2)cc1,12.5% (inactive)
7,CC(=O)c1cc2c(cc1F)C(C)(C)CCC2(C)C,101% (inactive)
8,Nc1nc(=S)c2ncn(C3OC(CO)C(O)C3O)c2[nH]1 (stereo not given),114% (inactive) and -12.1% (active)
9,O=c1[nH]c2cc(Cl)c(Cl)cc2n2cc3ncccc3c12,0.904% (active)
10,Cc1ccc(-c2nc(SCC(=O)Nc3nc(-c4ccc(Cl)cc4)cs3)[nH]c(=O)c2C#N)cc1,117% (inactive)
11,O=C1/C(=C/c2ccccn2)SC(=S)N1N1CCOCC1,101% (inactive)
12,Cc1ccc(C)c(CCO)c1,93.5% (inactive)
13,CCCCCc1cc[n+](CC(=O)c2ccccc2)cc1,86.9% (inactive) and 76% (inactive)
14,O=C1/C=C/[C@@H](O)[C@@H]2C[C@@H](O)C[C@H]2/C=C/CCC[C@H](CCc2ccc(C(F)(F)F)cc2)O1,-20.3% (active)
15,O=C(CSc1nnc(-c2cccnc2SCc2ccccc2)o1)Nc1nc(Cl)cc(Cl)n1,98.8% (inactive)
16,CCCCNC(=O)Oc1ccc(/C(=C(\C)c2ccccc2)c2ccc(OCCN3CCCCC3)cc2)cc1,66.8% (inactive)
17,COc1ncc(-c2ccc3nccc(C#CCCCCC(=O)O)c3c2)cc1NS(=O)(=O)c1ccc(F)cc1F,-29.4% (active)
18,O=C(Nc1ccc2[nH]c3ccccc3c2c1)c1ccccc1Cl,44.8% (inactive)
19,CCC(C)Oc1cc(/C=N/NC(=O)c2cnn3c2NC(c2ccccc2)C3)ccc1OC (stereo not given),19.1% (inactive)
20,CCCCCCCCCCCCC1C/C=C\CCCC(=O)O1 (stereo not given),127% (inactive)

row,SMILES,growth
1,CCN(CC)c1ccc(CNc2ccnc3ccccc23)cc1,1.4% (active)
2,CC(C)(C)c1ccc(S(=O)(=O)Oc2ccc3c4c(c(=O)oc3c2)CCCCC4)cc1,23.9% (inactive)
3,C[N+]1=C(/C=C/c2ccc(I)cc2)C(C)(C)c2ccccc21,95.3% (inactive)
4,CCCCCCCC(=O)OCC/C=C/C1OC1C1OC(=O)/C=C\C=C\C(=O)N(C(C)=O)C(=O)/C=C(/C)CCC2OC2C1OC(=O)NC(C)=O (stereo not given),-3.75% (active)
5,CCN1C2CCC1/C(=C\c1ccccc1)C(=O)/C2=C/c1ccccc1,16.1% (inactive)
6,CCCCN(CCCC)C(=N)c1ccnc2ccccc12,117% (inactive)
7,CC1=CSC2=NC(c3ccc(Cl)c(Cl)c3)=CC(c3ccc(Cl)cc3)N12 (stereo not given),-61.3% (active)
8,O=C1/C(=C/C=C/c2ccco2)SC(=S)N1c1ccccc1,-9.4% (active)
9,CCCCCCc1cc2cc(-c3csc(/C=C/c4ccccc4)n3)c(=O)oc2cc1O,-21.1% (active)
10,COc1cc2c(c(OC)c1OC)-c1ccc(NNC(=S)N(Cc3cccc(C[N+](Cc4cccc(CNC56CC7CC(CC(C7)C5)C6)c4)(Cc4cccc(CNC56CC7CC(CC(C7)C5)C6)c4)Cc4cccc(CN(C(=S)NNc5ccc6c(cc5=O)[C@@H](NC(C)=O)CCc5cc(OC)c(OC)c(OC)c5-6)C56CC7CC(CC(C7)C5)C6)c4)c3)C34CC5CC(CC(C5)C3)C4)c(=O)cc1[C@@H](NC(C)=O)CC2 (stereo not given in full),-52.7% (active)
11,CC(C)C[C@H](C(=O)O)N(C)C(=O)[C@@H]1CCCN1C(=O)[C@H](C)OC(=O)[C@H](CCC(N)=O)NC(=O)[C@@H]1CCC(=O)N1,107% (inactive)
12,NS(=O)(=O)c1ccc(N=Nc2c(O)n(Cc3ccccc3)c3ccc(Cl)cc23)cc1,83.3% (inactive)
13,CNC(=O)c1cc(Oc2cccc3nc(NC(=O)Nc4ccc(F)cc4F)ccc23)ccn1,42.1% (inactive)
14,Fc1ccc(C2CC(c3cccc(Nc4ccncc4)c3)=NN2c2ccccc2)cc1 (stereo not given),-2.33% (active)
15,COc1cc(C2CC(=O)Nc3c2c(C)nn3-c2nc3ccccc3[nH]2)cc(OC)c1OC (stereo not given),96.9% (inactive)
16,O=C(/C=C/c1cccc(Nc2ccnc3cc(Cl)ccc23)c1)c1ccc(Cl)cc1,27.6% (inactive)
17,COc1ccc(/C=C/C(=O)c2cccc(NS(C)(=O)=O)c2)cc1,47% (inactive)
18,CC1(C)NCCC[C@]2(C)[C@H]3CC=C4[C@@H]5C[C@@](C)(CO)CC[C@]5(C)CC[C@@]4(C)[C@]3(C)CC[C@@H]12,67.6% (inactive)
19,Cc1cc(-c2ccccc2)cc(SC#N)[n+]1[O-],34.8% (inactive)
20,CN(C)c1ccc(-c2ccc3[nH]c(=O)nc(-c4ccccc4)c3c2)cn1,42.4% (inactive)
